Only some compounds are listed: those with a hit (about 3.2% of all), similar ones and a draw of the others.
GDH-TPI counter = inhibits GDH-TPI coupling enzymes, artifact for Mtb FBA screen | inhibition, % at 4.8 µM | GDH-TPI coupled enzyme counterscreen, NADH absorbance | hit rate 1.2% among 360,000; in the data active = inhibition above about 30%
TcdB GH inh = blocks C. difficile toxin B glycohydrolase activity; TcdB glycohydrolase enzymatic assay, plate reader; inhibition, % at 9.99 µM; hit rate 0.24% among 350,000; AID 652162; in the data active = inhibition above about 10%
Mtb FBA inh = Mtb fructose-bisphosphate aldolase inhibition | hit rate 2.3% among 360,000 | inhibition, % at 1 µM | P9WQA3 | purified M. tuberculosis FBA, fluorescence read-out; in the data active = inhibition above about 27%
Target sequence (P9WQA3 whole entry, looked up): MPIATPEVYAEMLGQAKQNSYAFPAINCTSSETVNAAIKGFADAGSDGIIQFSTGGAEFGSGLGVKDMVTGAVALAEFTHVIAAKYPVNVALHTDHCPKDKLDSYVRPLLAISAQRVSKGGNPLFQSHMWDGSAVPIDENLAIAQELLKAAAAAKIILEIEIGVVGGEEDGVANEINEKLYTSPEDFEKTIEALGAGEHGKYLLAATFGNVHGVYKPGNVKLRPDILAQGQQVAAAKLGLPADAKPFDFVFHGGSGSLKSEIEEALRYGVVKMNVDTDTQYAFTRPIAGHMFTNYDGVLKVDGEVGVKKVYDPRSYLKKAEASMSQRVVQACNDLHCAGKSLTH
Y pestis TopoI = inhibitors of Yersinia pestis topoisomerase I; Y. pestis Topo-I cleavage product accumulation, plate reader; activity, % at 10 µM; hit rate 0.064% among 360,000; in the data active = activity above about 50%, passing the limit was not always enough
PrPC TRFRET = reduces human prion protein on the cell surface; inhibition, % at 13.8 µM; cell surface PrPC, TR-FRET read-out; hit rate 0.43% among 370,000; in the data active = inhibition above about 24%
A number is an active result; 0 = inactive; - = no result given; + = active, no number.

SMILES	GDH-TPI counter	TcdB GH inh	Mtb FBA inh	Y pestis TopoI	PrPC TRFRET
O=[N+]([O-])c1cc(/C=N\Nc2nc(-c3ccccc3)cs2)ccc1O	34	0	0	0	0
C[C@@H]1CN([C@@H](C)CO)C(=O)c2cc(NS(=O)(=O)c3ccccc3)ccc2O[C@@H](C)CCCCO[C@H]1CN(C)C(=O)c1ccccc1	-	0	-	-	-
CCCc1cc(=O)oc2c(C)c(OCC(=O)N3CCC(C(N)=O)CC3)ccc12	0	-	0	0	0
CN(C)C(=O)c1ccc(-c2ccc(C3[C@H]4CNC[C@@H]3N4S(=O)(=O)c3ccc(Cl)cc3)cc2)cc1 (stereo partly specified)	-	0	-	-	-
CN(C)CCCN(Cc1ccccc1)C(=S)Nc1ccc(OC(F)F)cc1	0	-	141.5	0	0
CCc1c(C)nc2ccc(Br)cc2c1SCCC#N	0	0	0	0	47.1
COc1cc(OC)c2c(C)cc(=O)oc2c1	0	-	+	0	0
COc1ccc(S(=O)(=O)N(C)C[C@@H]2Oc3ncc(Br)cc3C(=O)N([C@H](C)CO)C[C@@H]2C)cc1	-	0	-	-	-
COc1ccc(C2C3=C(CC(C)(C)CC3=O)N(CC(=O)O)C3=C2C(=O)CC(C)(C)C3)cc1OC	0	0	0	0	0
O=C(N/N=C/c1ccc2c(c1)OCO2)c1ccc2c(c1)OCO2	0	0	0	0	0
C[C@H](CO)N1C[C@H](C)[C@H](CN(C)S(=O)(=O)c2ccc(Cl)cc2)Oc2c(NS(=O)(=O)c3ccc(F)cc3)cccc2C1=O	-	0	-	-	-
COc1ccc(NC(=O)Nc2cccc3c2O[C@@H](CN(C)Cc2ccc(C(=O)O)cc2)[C@H](C)CN([C@H](C)CO)C3=O)cc1	-	0	-	-	-
C[C@@H]1CN([C@@H](C)CO)C(=O)c2cc(-c3cccc(C#N)c3)cnc2O[C@@H]1CN(C)Cc1cccnc1	-	0	-	-	-
CSc1ccc(/C=N/N2CCN(Cc3ccc(Cl)cc3)CC2)cc1	0	10.9	0	0	0
CCOC(=O)/C(=N/Nc1ccc(Br)cc1)N1CC(C)OC(C)C1 (stereo unspecified)	0	34	0	0	32
CC(C)(C)c1ccc(C(=O)Nc2cccc(S(=O)(=O)NC3=NCCC3)c2)cc1	0	0	0	0	0
N#Cc1cc(-c2ccccc2)nc(NN)n1	32.0	0	0	0	0
C[C@@H]1CN([C@@H](C)CO)C(=O)c2cccc(NS(=O)(=O)c3cn(C)cn3)c2O[C@@H]1CN(C)S(=O)(=O)c1ccc(F)cc1	-	0	-	-	-
Cc1ccc(S(=O)(=O)N(C)C[C@H]2Oc3c(NC(=O)C4CCCCC4)cccc3C(=O)N([C@@H](C)CO)C[C@@H]2C)cc1	-	0	-	-	-
CCOP(=O)(c1ccccc1)c1nc(-c2ccccc2C)oc1NCc1ccccc1 (stereo unspecified)	0	0	0	0	0
Cc1c(C)c2c(OCC(=O)N3CCC(C(N)=O)CC3)cc3c(c2oc1=O)CCC(C)(C)O3	0	0	+	0	0
CC=Cc1ccc2n(c1=O)C[C@H]1[C@H](CO)[C@@H](C(=O)N3CCCCC3)[C@@H]2N1CC1CCCC1 (mixture of isomers)	-	0	-	-	-
O=C(c1cc2c(s1)-c1ccccc1OC2)N1CCC2(CC1)OCCO2	40	-	+	0	0
O=C(NC[C@@H]1CC[C@@H]2[C@@H](CN2S(=O)(=O)c2ccccc2)O1)NC1CCCCC1	-	0	-	-	-
C[C@@H](O)C#Cc1ccc([C@@H]2[C@H]3CN(C(=O)c4ccc(F)cc4)CCCCN3[C@H]2CO)cc1	-	0	-	-	-
SMILES	GDH-TPI counter	TcdB GH inh	Mtb FBA inh	Y pestis TopoI	PrPC TRFRET
N#Cc1c(N)n(-c2ccccc2N)c2nc3ccccc3nc12	0	0	0	0	0
Cc1nn(-c2ccccc2)c2nc(-c3cccs3)cc(C(=O)NN)c12	0	0	0	0	0
CS(=O)(=O)c1ccc2nc(NC(=O)c3ccc(NS(=O)(=O)c4cccc([N+](=O)[O-])c4)cc3)sc2c1	89	0	0	0	0
C=C1CC(C(=O)N/N=C/c2ccc(O)cc2)C1	0	-	0	0	0
CCOC(=O)c1cn2nc(Oc3cccc(C(F)(F)F)c3)ccc2n1	0	0	66.0	0	0
Nc1cccc(-c2nc3ccc(N)cc3s2)c1	0	-	164	0	0
COc1cc(OC)cc(-c2nnc(SCC(=O)N3CCCC3)o2)c1	0	-	118	0	0
Cc1ccc(NS(=O)(=O)c2ccccc2)c(NS(=O)(=O)c2ccccc2)c1	0	0	0	0	0
CCOc1ccc(-c2nc(C#N)c(NCC3CCCO3)o2)cc1 (stereo unspecified)	0	-	177	0	0
Nc1nnc(CC(=O)N/N=C/c2ccc(-c3ccccc3Cl)o2)s1	38.9	0	0	0	0
CC(C)COc1ccc(CSCCNC(=S)Nc2ccccc2)cc1	0	-	74.0	0	0
Cc1ccc(S(=O)(=O)N[C@@H]2CC[C@H](CC(=O)NC3CCCCC3)O[C@H]2CO)cc1	-	0	-	-	-
Cc1cccc(CN2CCCN(Cc3ccc(Cl)cc3)S2(=O)=O)c1	0	0	0	57	0
O=C(NCc1nc2ccccc2[nH]1)c1ccc(S(=O)(=O)N2CCOCC2)cc1	0	-	0	0	0
Cc1nn2c(-c3ccccc3)c(-c3ccccc3)nc2[nH]c1=O	0	-	0	0	0

High-throughput results as filed in PubChem BioAssay.
